# Data from the supplement of paper PMC8728848.
# This is one part of a sample in which the strongest signals are shown more often than they occur.
# B1: Clrb (Mus musculus) (protein)
# chain: ITGATKTEQIPVNKTYAACPQNWIGVENKCFYFSEYPSNWTFAQAFCMAQEAQLARFDNQDELNFLMRYKANFDSWIGLHRESSEHPWKWTDNTEYNNTIPIRGEERFAYLNNNGISSTRIYSLRMWICSKLNSYSLHCQTPFFPSGTKHHHHHHHHG
# Assays:
# Test in all cases: glycan array binding signal (z-score within array); higher = stronger binding
# Conditions in all cases: glycan notation: IUPAC condensed, linker removed
# [1] = target: Fuc(a1-2)Gal(b1-4)[Fuc(a1-3)]GlcNAc(b1-3)[Neu5Ac(a2-6)Gal(b1-4)GlcNAc(b1-6)]Gal(b1-4)Glc
# How it was run: (§1)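 From the Consortium for Functional Glycomics database, 3228 arrays were curated, keeping only those whose protein sequence was available. Binding is given as a within-array Z-score averaged across arrays sharing a protein sequence and across linkers. Negative Z-scores can be read as non-binding.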
# Fuc(a1-2)[Gal(a1-3)]Gal = target: Fuc(a1-2)[Gal(a1-3)]Gal
# How it was run: as §1
# [2] = target: Fuc(a1-2)[GalNAc(a1-3)]Gal(b1-4)GlcNAc(b1-2)Man(a1-3)[Fuc(a1-2)[GalNAc(a1-3)]Gal(b1-4)GlcNAc(b1-2)Man(a1-6)]Man(b1-4)GlcNAc(b1-4)[Fuc(a1-6)]GlcNAc
# How it was run: as §1
# [3] = target: Fuc(a1-2)[GalNAc(a1-3)]Gal(b1-4)GlcNAc(b1-3)Gal(b1-4)GlcNAc(b1-3)Gal(b1-4)GlcNAc
# How it was run: as §1
# [4] = target: Fuc(a1-2)[GalNAc(a1-3)]Gal(b1-4)[Fuc(a1-3)]GlcNAc(b1-3)GalNAc
# How it was run: as §1
# Fuc(b1-3)GlcNAc = target: Fuc(b1-3)GlcNAc
# How it was run: as §1
# [5] = target: Gal(a1-3)Gal(b1-4)GlcNAc(b1-3)GalNAc
# How it was run: as §1
# Gal(a1-6)Glc = target: Gal(a1-6)Glc
# How it was run: as §1
# [6] = target: Gal(b1-3)GlcNAc(b1-2)[Gal(b1-3)GlcNAc(b1-6)]Man(a1-6)[Gal(b1-3)GlcNAc(b1-2)Man(a1-3)]Man(b1-4)GlcNAc(b1-4)GlcNAc
# How it was run: as §1
# [7] = target: Gal(b1-3)GlcNAc(b1-3)Gal(b1-3)GlcNAc
# How it was run: as §1
# [8] = target: Gal(b1-3)[Fuc(a1-4)]GlcNAc
# How it was run: as §1
# [9] = target: Gal(b1-3)[Fuc(a1-4)]GlcNAc(b1-3)Gal(b1-3)[Fuc(a1-4)]GlcNAc
# How it was run: as §1
# [10] = target: Gal(b1-3)[GlcNAc(b1-6)]GalNAc
# How it was run: as §1
# Gal(b1-4)GlcNAc = target: Gal(b1-4)GlcNAc
# How it was run: as §1
# [11] = target: Gal(b1-4)GlcNAc(b1-2)Man(a1-3)Man(b1-4)GlcNAc(b1-4)GlcNAc
# How it was run: as §1
# [12] = target: Gal(b1-4)GlcNAc(b1-2)[Gal(b1-4)GlcNAc(b1-6)]Man(a1-6)[GlcNAc(b1-4)][Gal(b1-4)GlcNAc(b1-2)Man(a1-3)]Man(b1-4)GlcNAc(b1-4)GlcNAc
# How it was run: as §1
# [13] = target: Gal(b1-4)GlcNAc(b1-3)[Fuc(a1-3)GlcNAc(b1-6)]Gal(b1-4)Glc
# How it was run: as §1
# [14] = target: Gal(b1-4)GlcNAc(b1-3)[GlcNAc(b1-6)]Gal(b1-4)GlcNAc
# How it was run: as §1
# Gal3S6S(b1-4)GlcNAc = target: Gal3S6S(b1-4)GlcNAc
# How it was run: as §1
# Gal4S(b1-4)GlcNAc = target: Gal4S(b1-4)GlcNAc
# How it was run: as §1
# Gal4S6S(b1-4)GlcNAc = target: Gal4S6S(b1-4)GlcNAc
# How it was run: as §1
# Gal6S(b1-3)GlcNAc6S = target: Gal6S(b1-3)GlcNAc6S
# How it was run: as §1
# [15] = target: GalNAc(a1-3)GalNAc(a1-3)Gal(a1-4)Gal(b1-4)GlcNAc
# How it was run: as §1
# [16] = target: GalNAc(b1-3)Gal(a1-6)Gal(b1-4)Glc
# How it was run: as §1
# [17] = target: GalNAc(b1-4)GlcNAc(b1-2)Man(a1-3)[GalNAc(b1-4)GlcNAc(b1-2)Man(a1-6)]Man(b1-4)GlcNAc(b1-4)GlcNAc
# How it was run: as §1
# GalNAc6S(b1-4)GlcNAc = target: GalNAc6S(b1-4)GlcNAc
# How it was run: as §1
# [18] = target: Glc(a1-4)Glc(a1-4)Glc(a1-4)Glc
# How it was run: as §1
# [19] = target: GlcNAc(a1-3)Gal(b1-4)GlcNAc
# How it was run: as §1
# [20] = target: GlcNAc(a1-4)Gal(b1-3)GlcNAc
# How it was run: as §1
# [21] = target: GlcNAc(a1-4)Gal(b1-4)GlcNAc
# How it was run: as §1
# [22] = target: GlcNAc(a1-4)Gal(b1-4)GlcNAc(b1-3)Gal(b1-4)GlcNAc(b1-3)Gal(b1-4)GlcNAc
# How it was run: as §1
# [23] = target: GlcNAc(b1-2)Man(a1-3)[GlcNAc(b1-4)][GlcNAc(b1-2)Man(a1-6)]Man(b1-4)GlcNAc(b1-4)[Fuc(a1-6)]GlcNAc
# How it was run: as §1
# [24] = target: GlcNAc(b1-2)[GlcNAc(b1-4)]Man(a1-3)[GlcNAc(b1-4)][GlcNAc(b1-2)Man(a1-6)]Man(b1-4)GlcNAc(b1-4)GlcNAc
# How it was run: as §1
# [25] = target: GlcNAc(b1-3)Gal(b1-4)GlcNAc(b1-2)[GlcNAc(b1-3)Gal(b1-4)GlcNAc(b1-6)]Man(a1-6)[GlcNAc(b1-3)Gal(b1-4)GlcNAc(b1-2)Man(a1-3)]Man(b1-4)GlcNAc(b1-4)GlcNAc
# How it was run: as §1
# GlcNAc(b1-3)Man = target: GlcNAc(b1-3)Man
# How it was run: as §1
# [26] = target: GlcNAc(b1-4)GlcNAc(b1-4)GlcNAc(b1-4)GlcNAc(b1-4)GlcNAc(b1-4)GlcNAc
# How it was run: as §1
# [27] = target: GlcNAc(b1-6)Gal(b1-4)GlcNAc
# How it was run: as §1
# [28] = target: Man(a1-3)[Man(a1-6)]Man(b1-4)GlcNAc(b1-4)GlcNAc
# How it was run: as §1
# [29] = target: Neu5Ac(a2-3)Gal(b1-3)[Fuc(a1-4)]GlcNAc(b1-3)Gal(b1-3)[Fuc(a1-4)]GlcNAc
# How it was run: as §1
# [30] = target: Neu5Ac(a2-3)Gal(b1-4)GlcNAc(b1-2)Man(a1-3)[Neu5Ac(a2-3)Gal(b1-4)GlcNAc(b1-2)Man(a1-6)]Man(b1-4)GlcNAc(b1-4)[Fuc(a1-6)]GlcNAc
# How it was run: as §1
# [31] = target: Neu5Ac(a2-3)Gal(b1-4)GlcNAc(b1-3)Gal(b1-3)GlcNAc
# How it was run: as §1
# [32] = target: Neu5Ac(a2-3)Gal(b1-4)GlcNAc(b1-3)GalNAc
# How it was run: as §1
# [33] = target: Neu5Ac(a2-3)Gal(b1-4)GlcNAc(b1-6)GalNAc
# How it was run: as §1
# [34] = target: Neu5Ac(a2-3)Gal(b1-4)[Fuc(a1-3)]GlcNAc(b1-3)GalNAc
# How it was run: as §1
# [35] = target: Neu5Ac(a2-3)Gal6S(b1-4)GlcNAc
# How it was run: as §1
# [36] = target: Neu5Ac(a2-6)Gal(b1-4)GlcNAc(b1-2)Man(a1-3)[GlcNAc(b1-2)Man(a1-6)]Man(b1-4)GlcNAc(b1-4)GlcNAc
# How it was run: as §1
# [37] = target: Neu5Ac(a2-6)Gal(b1-4)GlcNAc(b1-2)Man(a1-6)[Man(a1-3)]Man(b1-4)GlcNAc(b1-4)GlcNAc
# How it was run: as §1
# [38] = target: Neu5Ac(a2-6)Gal(b1-4)GlcNAc(b1-3)Gal(b1-4)GlcNAc(b1-3)GalNAc
# How it was run: as §1
# [39] = target: Neu5Ac(a2-6)Gal(b1-4)GlcNAc(b1-3)Gal(b1-4)[Fuc(a1-3)]GlcNAc(b1-3)Gal(b1-4)[Fuc(a1-3)]GlcNAc
# How it was run: as §1
# Neu5Ac(a2-6)GalNAc = target: Neu5Ac(a2-6)GalNAc
# How it was run: as §1
# [40] = target: Neu5Ac(a2-6)GalNAc(b1-4)GlcNAc
# How it was run: as §1
# [41] = target: Neu5Ac(a2-8)Neu5Ac(a2-8)Neu5Ac(a2-3)[Gal(b1-3)GalNAc(b1-4)]Gal(b1-4)Glc
# How it was run: as §1
# [42] = target: Neu5Ac(a2-8)Neu5Ac(a2-8)Neu5Ac(a2-8)Neu5Ac(a2-3)[GalNAc(b1-4)]Gal(b1-4)Glc
# How it was run: as §1
# Neu5Gc(a2-6)GalNAc = target: Neu5Gc(a2-6)GalNAc
# How it was run: as §1
binder,measurement,setting,value
B1,glycan array binding signal (z-score),[1],-0.359
same,glycan array binding signal (z-score),Fuc(a1-2)[Gal(a1-3)]Gal,-0.293
same,glycan array binding signal (z-score),[2],-0.417
same,glycan array binding signal (z-score),[3],-0.215
same,glycan array binding signal (z-score),[4],-0.299
same,glycan array binding signal (z-score),Fuc(b1-3)GlcNAc,-0.294
same,glycan array binding signal (z-score),[5],-0.505
same,glycan array binding signal (z-score),Gal(a1-6)Glc,-0.176
same,glycan array binding signal (z-score),[6],-0.249
same,glycan array binding signal (z-score),[7],-0.431
same,glycan array binding signal (z-score),[8],-0.303
same,glycan array binding signal (z-score),[9],-0.404
same,glycan array binding signal (z-score),[10],-0.186
same,glycan array binding signal (z-score),Gal(b1-4)GlcNAc,-0.146
same,glycan array binding signal (z-score),[11],-0.355
same,glycan array binding signal (z-score),[12],-0.157
same,glycan array binding signal (z-score),[13],-0.386
same,glycan array binding signal (z-score),[14],5.13
same,glycan array binding signal (z-score),Gal3S6S(b1-4)GlcNAc,-0.099
same,glycan array binding signal (z-score),Gal4S(b1-4)GlcNAc,-0.31
same,glycan array binding signal (z-score),Gal4S6S(b1-4)GlcNAc,-0.101
same,glycan array binding signal (z-score),Gal6S(b1-3)GlcNAc6S,-0.357
same,glycan array binding signal (z-score),[15],-0.541
same,glycan array binding signal (z-score),[16],-0.023
same,glycan array binding signal (z-score),[17],4.64
same,glycan array binding signal (z-score),GalNAc6S(b1-4)GlcNAc,4.38
same,glycan array binding signal (z-score),[18],-0.498
same,glycan array binding signal (z-score),[19],5.77
same,glycan array binding signal (z-score),[20],3.81
same,glycan array binding signal (z-score),[21],4.2
same,glycan array binding signal (z-score),[22],5.29
same,glycan array binding signal (z-score),[23],4.51
same,glycan array binding signal (z-score),[24],4.02
same,glycan array binding signal (z-score),[25],0.54
same,glycan array binding signal (z-score),GlcNAc(b1-3)Man,-0.377
same,glycan array binding signal (z-score),[26],7.67
same,glycan array binding signal (z-score),[27],1.87
same,glycan array binding signal (z-score),[28],-0.297
same,glycan array binding signal (z-score),[29],-0.359
same,glycan array binding signal (z-score),[30],-0.226
same,glycan array binding signal (z-score),[31],-0.383
same,glycan array binding signal (z-score),[32],-0.44
same,glycan array binding signal (z-score),[33],-0.392
same,glycan array binding signal (z-score),[34],-0.205
same,glycan array binding signal (z-score),[35],-0.365
same,glycan array binding signal (z-score),[36],-0.472
same,glycan array binding signal (z-score),[37],-0.503
same,glycan array binding signal (z-score),[38],-0.628
same,glycan array binding signal (z-score),[39],-0.211
same,glycan array binding signal (z-score),Neu5Ac(a2-6)GalNAc,-0.508
same,glycan array binding signal (z-score),[40],4.69
same,glycan array binding signal (z-score),[41],-0.421
same,glycan array binding signal (z-score),[42],-0.449
same,glycan array binding signal (z-score),Neu5Gc(a2-6)GalNAc,-0.377
